# Reference: PubChem BioAssay (NCI)
# This is part of a sample that, as a whole, favours compounds with a hit. Of some 79,000 tested, about 15% had one in any assay. Values without a mark were called inactive. Calls of active or inactive are those of the source. Rule as the data show it: active = growth inhibition above about 70%; inactive = the rest.
# Key:
# [1] = NCI Yeast Anticancer Drug Screen. Data for the rad52 strain (AID 147);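 also: 0% = growth of vehicle-treated control cultures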; details: S. cerevisiae rad52 mutant growth inhibition, active compounds read high
# In short: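 Read-out: growth inhibition versus vehicle-treated controls. Cells were a DNA repair-deficient yeast strain treated with compounds.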
# [2] = NCI Yeast Anticancer Drug Screen. Data for the wt1 strain (AID 149);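 also: 0% = growth of vehicle-treated wt1 cultures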; details: S. cerevisiae wt1 strain (SPY 50644) growth inhibition, active compounds read high
# In short: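 Each compound is tested on wt1 yeast and the loss of growth versus vehicle gives the inhibition value.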
# [3] = NCI Yeast Anticancer Drug Screen. Data for the rad50EPP+ strain (AID 151);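 also: 0% = growth of vehicle-treated control cultures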; details: S. cerevisiae rad50 mutant strain, active compounds read high
# In short: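 Growth inhibition read against vehicle controls in rad50EPP+ yeast, a strain altered in DNA damage repair, after compound exposure.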
# [4] = NCI Yeast Anticancer Drug Screen. Data for the mgt1 strain (AID 153); details: S. cerevisiae mgt1 mutant growth inhibition, active compounds read high
# In short: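 mgt1 yeast grown with test compound; read-out is growth inhibition versus vehicle-treated cultures.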
# [5] = NCI Yeast Anticancer Drug Screen. Data for the rad50 strain (AID 155);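 also: 0% = growth of vehicle-only cultures of the same strain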; details: S. cerevisiae rad50 strain growth inhibition, active compounds read high
# In short: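 Vehicle-treated cultures provide the reference for the growth inhibition reported for compound-exposed, repair-deficient yeast.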
# [6] = NCI Yeast Anticancer Drug Screen. Data for the mec2-1 strain (AID 157); details: S. cerevisiae mec2-1 strain, active compounds read high
# In short: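 Yeast mec2-1 mutant treated with compound. Readout: growth inhibition vs vehicle controls.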
# [7] = NCI Yeast Anticancer Drug Screen. Data for the rad14 strain (AID 159);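 also: 0% = growth of vehicle-treated control cultures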; details: S. cerevisiae rad14 strain growth inhibition, active compounds read high
# In short: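 Inhibition of growth is reported for a repair-deficient yeast mutant following compound treatment, calculated relative to cultures that received vehicle.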
# [8] = NCI Yeast Anticancer Drug Screen. Data for the sgs1 mgt1 strain (AID 161);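 also: 0% = growth of cultures given vehicle only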; details: S. cerevisiae sgs1 mgt1 strain, active compounds read high
# In short: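 Read-out: growth inhibition vs vehicle controls. Cells: mutant yeast strain deficient in DNA damage repair.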
# [9] = NCI Yeast Anticancer Drug Screen. Data for the CLN2oe strain (AID 163);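 also: 0% = growth of vehicle-only control cultures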; details: S. cerevisiae CLN2oe strain, active compounds read high
# In short: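 Read-out: yeast growth inhibition, expressed relative to vehicle-only controls. The strain bears an engineered cell-cycle alteration.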
# [10] = NCI Yeast Anticancer Drug Screen. Data for the cln2 rad14 strain (AID 165);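 also: 0% = growth equal to vehicle treated cultures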; details: S. cerevisiae cln2 rad14 strain, active compounds read high
# In short: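 cln2 rad14 yeast strain; compound exposure; growth inhibition read vs vehicle controls.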
# [11] = NCI Yeast Anticancer Drug Screen. Data for the bub3 strain (AID 167); details: S. cerevisiae bub3 mutant strain, active compounds read high
# In short: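 Mutant yeast screening strain plus compound; vehicle-treated cultures serve as the 0% inhibition reference.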
# [12] = NCI Yeast Anticancer Drug Screen. Data for the wt2 strain (AID 169); details: S. cerevisiae wt2 strain growth inhibition, active compounds read high
# In short: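 Read-out: growth inhibition versus vehicle-treated control cultures after compound exposure of the yeast strain.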
# [13] = NCI Yeast Anticancer Drug Screen. Data for the mlh1 strain (AID 171);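 also: 0% = growth of vehicle-treated control cultures of the same strain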; details: S. cerevisiae mlh1 strain growth inhibition, active compounds read high
# In short: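 Read-out: growth inhibition versus vehicle controls. Strain: engineered yeast with a defined DNA repair or cell cycle defect, compound-treated.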
# [14] = NCI Yeast Anticancer Drug Screen. Data for the mlh1 rad18 strain (AID 175); details: S. cerevisiae mlh1 rad18 strain growth inhibition, active compounds read high
# In short: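 Yeast w/ defined DNA-repair lesions; compound exposure; growth vs vehicle controls → % inhibition.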
# [15] = NCI Yeast Anticancer Drug Screen. Data for the rad18 strain (AID 177); details: S. cerevisiae rad18 mutant growth inhibition, active compounds read high
# In short: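 Readout: growth inhibition vs vehicle controls. Cells: genetically altered yeast strain, DNA repair defect.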
# [16] = NCI Yeast Anticancer Drug Screen. Data for the sgs1 strain (AID 173);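 also: 0% = growth of vehicle-only control cultures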; details: S. cerevisiae sgs1 mutant, active compounds read high
# In short: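 Read-out: yeast growth inhibition relative to vehicle controls, following compound exposure of a strain with a defined DNA repair/cell cycle alteration.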
# [17] = at 5.0 µM (retest, dose inferred, filed as 0.5)
# [18] = at 50.0 µM (retest, dose inferred, filed as 5.0)
smiles,measurement,setting,value
COc1cc2oc3ccccc3c(=O)c2cc1CSc1ccccc1N,growth inhibition,[1]; at 1.2 µM,-1%
same,growth inhibition,[1]; at 3.7 µM,1%
same,growth inhibition,[1]; at 11.0 µM,1%
same,growth inhibition,[1]; at 33.0 µM,8%
same,growth inhibition,[1]; at 100.0 µM,8%
same,growth inhibition,[2]; at 1.2 µM,-1%
same,growth inhibition,[2]; at 3.7 µM,-1%
same,growth inhibition,[2]; at 11.0 µM,-1%
same,growth inhibition,[2]; at 33.0 µM,-2%
same,growth inhibition,[2]; at 100.0 µM,0%
same,growth inhibition,[3]; at 1.2 µM,-5%
same,growth inhibition,[3]; at 3.7 µM,1%
same,growth inhibition,[3]; at 11.0 µM,4%
same,growth inhibition,[3]; at 33.0 µM,14%
same,growth inhibition,[3]; at 100.0 µM,16%
same,growth inhibition,[4]; at 1.2 µM,1%
same,growth inhibition,[4]; at 3.7 µM,0%
same,growth inhibition,[4]; at 11.0 µM,-2%
same,growth inhibition,[4]; at 33.0 µM,-2%
same,growth inhibition,[4]; at 100.0 µM,6%
same,growth inhibition,[5]; at 1.2 µM,0%
same,growth inhibition,[5]; at 3.7 µM,0%
same,growth inhibition,[5]; [17],9%
same,growth inhibition,[5]; at 11.0 µM,1%
same,growth inhibition,[5]; at 33.0 µM,6%
same,growth inhibition,[5]; [18],26%
same,growth inhibition,[5]; at 50.0 µM,44.9%
same,growth inhibition,[5]; at 100.0 µM,7%
same,growth inhibition,[6]; at 1.2 µM,-2%
same,growth inhibition,[6]; at 3.7 µM,-1%
same,growth inhibition,[6]; [17],8%
same,growth inhibition,[6]; at 11.0 µM,-1%
same,growth inhibition,[6]; at 33.0 µM,2%
same,growth inhibition,[6]; [18],8%
same,growth inhibition,[6]; at 50.0 µM,-19.2%
same,growth inhibition,[6]; at 100.0 µM,15%
same,growth inhibition,[7]; at 1.2 µM,0%
same,growth inhibition,[7]; at 3.7 µM,-6%
same,growth inhibition,[7]; at 11.0 µM,-5%
same,growth inhibition,[7]; at 33.0 µM,-18%
same,growth inhibition,[7]; at 100.0 µM,-16%
same,growth inhibition,[8]; [17],3%
same,growth inhibition,[8]; [18],48%
same,growth inhibition,[8]; at 50.0 µM,39.8%
same,growth inhibition,[9]; at 1.2 µM,-4%
same,growth inhibition,[9]; at 3.7 µM,3%
same,growth inhibition,[9]; at 11.0 µM,-1%
same,growth inhibition,[9]; at 33.0 µM,2%
same,growth inhibition,[9]; at 100.0 µM,3%
same,growth inhibition,[10]; [17],2%
same,growth inhibition,[10]; [18],34%
same,growth inhibition,[10]; at 50.0 µM,27.5%
same,growth inhibition,[11]; at 1.2 µM,-1%
same,growth inhibition,[11]; at 3.7 µM,2%
same,growth inhibition,[11]; [17],4%
same,growth inhibition,[11]; at 11.0 µM,35%
same,growth inhibition,[11]; at 33.0 µM,54%
same,growth inhibition,[11]; [18],71% (active)
same,growth inhibition,[11]; at 50.0 µM,72.4% (active)
same,growth inhibition,[11]; at 100.0 µM,74% (active)
same,growth inhibition,[12]; at 1.2 µM,-1%
same,growth inhibition,[12]; at 3.7 µM,-2%
same,growth inhibition,[12]; at 11.0 µM,-2%
same,growth inhibition,[12]; at 33.0 µM,3%
same,growth inhibition,[12]; at 100.0 µM,7%
same,growth inhibition,[13]; at 1.2 µM,-5%
same,growth inhibition,[13]; at 3.7 µM,0%
same,growth inhibition,[13]; at 11.0 µM,-1%
same,growth inhibition,[13]; at 33.0 µM,2%
same,growth inhibition,[13]; at 100.0 µM,-7%
same,growth inhibition,[14]; [17],15%
same,growth inhibition,[14]; [18],31%
same,growth inhibition,[14]; at 50.0 µM,39.9%
same,growth inhibition,[15]; at 1.2 µM,-14%
same,growth inhibition,[15]; at 3.7 µM,-7%
same,growth inhibition,[15]; at 11.0 µM,-12%
same,growth inhibition,[15]; at 33.0 µM,8%
same,growth inhibition,[15]; at 100.0 µM,3%
Cc1cccc2c1C1c3c(C)cccc3C(CC(=O)O)CC1CC2 (stereo unspecified),growth inhibition,[1]; at 1.2 µM,13%
same,growth inhibition,[1]; at 3.7 µM,92% (active)
same,growth inhibition,[1]; at 11.0 µM,97% (active)
same,growth inhibition,[1]; at 33.0 µM,95% (active)
same,growth inhibition,[1]; at 100.0 µM,88% (active)
same,growth inhibition,[2]; at 1.2 µM,2%
same,growth inhibition,[2]; at 3.7 µM,77% (active)
same,growth inhibition,[2]; at 11.0 µM,98% (active)
same,growth inhibition,[2]; at 33.0 µM,96% (active)
same,growth inhibition,[2]; at 100.0 µM,92% (active)
same,growth inhibition,[3]; at 1.2 µM,15%
same,growth inhibition,[3]; at 3.7 µM,25%
same,growth inhibition,[3]; at 11.0 µM,53%
same,growth inhibition,[3]; at 33.0 µM,66%
same,growth inhibition,[3]; at 100.0 µM,48%
same,growth inhibition,[4]; at 1.2 µM,0%
same,growth inhibition,[4]; at 3.7 µM,47%
same,growth inhibition,[4]; at 11.0 µM,98% (active)
same,growth inhibition,[4]; at 33.0 µM,97% (active)
same,growth inhibition,[4]; at 100.0 µM,92% (active)
same,growth inhibition,[5]; at 1.2 µM,13%
same,growth inhibition,[5]; at 3.7 µM,90% (active)
same,growth inhibition,[5]; [17],22%
same,growth inhibition,[5]; at 11.0 µM,97% (active)
same,growth inhibition,[5]; at 33.0 µM,93% (active)
same,growth inhibition,[5]; [18],96% (active)
same,growth inhibition,[5]; at 50.0 µM,99% (active)
same,growth inhibition,[5]; at 100.0 µM,85% (active)
same,growth inhibition,[6]; at 1.2 µM,5%
same,growth inhibition,[6]; at 3.7 µM,61%
same,growth inhibition,[6]; [17],8%
same,growth inhibition,[6]; at 11.0 µM,98% (active)
same,growth inhibition,[6]; at 33.0 µM,96% (active)
same,growth inhibition,[6]; [18],98% (active)
same,growth inhibition,[6]; at 50.0 µM,99% (active)
same,growth inhibition,[6]; at 100.0 µM,90% (active)
same,growth inhibition,[7]; at 1.2 µM,5%
same,growth inhibition,[7]; at 3.7 µM,83% (active)
same,growth inhibition,[7]; at 11.0 µM,98% (active)
same,growth inhibition,[7]; at 33.0 µM,95% (active)
same,growth inhibition,[7]; at 100.0 µM,90% (active)
same,growth inhibition,[8]; [17],11%
same,growth inhibition,[8]; [18],98% (active)
same,growth inhibition,[8]; at 50.0 µM,99.5% (active)
same,growth inhibition,[9]; at 1.2 µM,16%
same,growth inhibition,[9]; at 3.7 µM,90% (active)
same,growth inhibition,[9]; at 11.0 µM,99% (active)
same,growth inhibition,[9]; at 33.0 µM,94% (active)
same,growth inhibition,[9]; at 100.0 µM,88% (active)
same,growth inhibition,[10]; [17],6%
same,growth inhibition,[10]; [18],98% (active)
same,growth inhibition,[10]; at 50.0 µM,98.8% (active)
same,growth inhibition,[11]; at 1.2 µM,10%
same,growth inhibition,[11]; at 3.7 µM,71% (active)
same,growth inhibition,[11]; [17],6%
same,growth inhibition,[11]; at 11.0 µM,97% (active)
same,growth inhibition,[11]; at 33.0 µM,95% (active)
same,growth inhibition,[11]; [18],96% (active)
same,growth inhibition,[11]; at 50.0 µM,98.8% (active)
same,growth inhibition,[11]; at 100.0 µM,87% (active)
same,growth inhibition,[12]; at 1.2 µM,5%
same,growth inhibition,[12]; at 3.7 µM,60%
same,growth inhibition,[12]; at 11.0 µM,98% (active)
same,growth inhibition,[12]; at 33.0 µM,96% (active)
same,growth inhibition,[12]; at 100.0 µM,90% (active)
same,growth inhibition,[13]; at 1.2 µM,6%
same,growth inhibition,[13]; at 3.7 µM,71% (active)
same,growth inhibition,[13]; at 11.0 µM,98% (active)
same,growth inhibition,[13]; at 33.0 µM,97% (active)
same,growth inhibition,[13]; at 100.0 µM,90% (active)
same,growth inhibition,[16]; at 1.2 µM,10%
same,growth inhibition,[16]; at 3.7 µM,75% (active)
same,growth inhibition,[16]; at 11.0 µM,98% (active)
same,growth inhibition,[16]; at 33.0 µM,96% (active)
same,growth inhibition,[16]; at 100.0 µM,92% (active)
same,growth inhibition,[14]; [17],7%
same,growth inhibition,[14]; [18],97% (active)
same,growth inhibition,[14]; at 50.0 µM,99.2% (active)
same,growth inhibition,[15]; at 1.2 µM,11%
same,growth inhibition,[15]; at 3.7 µM,69%
same,growth inhibition,[15]; at 11.0 µM,98% (active)
same,growth inhibition,[15]; at 33.0 µM,95% (active)
same,growth inhibition,[15]; at 100.0 µM,88% (active)
